# Several values for one entry are separate records, joined by “and”; a condition that tells them apart may be missing. Identical values can stand only once. Results filed as inconclusive are left out. Activity calls are given as the source filed them.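 How the source made its calls, unless noted: active means normalized viability below 100% at a tested concentration; inactive means the rest.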
# Experiments:
# [1] = growth inhibition of DIPG glioma cells, dose response, cell-based, SU-DIPG-XVII, MIPE5.0, CellTiter-Glo, qHTS (AID 1347060; cut-off not given, nearly all actives have AC50 up to about 26 µM;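 on AC50: cells exposed to compound for 48 hours before viability readout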); conditions: SU-DIPG-XVII viability, CellTiter-Glo ATP luminescence
# [2] = growth inhibition of DIPG glioma cells, dose response, cell-based, JHH-DIPG-1, MIPE4.0, CellTiter-Glo, qHTS (AID 1347062; cut-off not given, nearly all actives have AC50 up to about 27 µM;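 on AC50: cells exposed to compound for two days before readout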); conditions: JHH-DIPG-1 viability, CellTiter-Glo ATP luminescence
# [3] = growth inhibition of DIPG glioma cells, dose response, cell-based, SU-DIPG-XIII, MIPE5.0, CellTiter-Glo, qHTS (AID 1347064; cut-off not given, nearly all actives have AC50 up to about 23 µM;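 on AC50: cells exposed to compound for 48 hours before the viability read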); conditions: SU-DIPG-XIII viability, CellTiter-Glo ATP luminescence
# [4] = viability loss in pontine glioma line – cell-based, SU-DIPG-XXV, MIPE5.0, CellTiter-Glo, qHTS, dose response (AID 1347065; cut-off not given, nearly all actives have AC50 up to about 26 µM;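 further: cells exposed to compound for 48 hours before ATP readout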); conditions: CellTiter-Glo ATP luminescence
# [5] = SU-DIPG-VI glioma cell viability, MIPE4.0 library, CellTiter-Glo luminescence, qHTS (AID 1347066; cut-off not given, nearly all actives have AC50 up to about 30 µM;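 further: cells exposed to compound for 48 hours before readout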); conditions: CellTiter-Glo ATP luminescence
# [6] = JHH-DIPG-1 glioma cell viability, MIPE5.0 library, CellTiter-Glo luminescence, qHTS (AID 1347067; cut-off not given, nearly all actives have AC50 up to about 26 µM;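 further: cells exposed to compound for 48 hours before readout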); conditions: JHH-DIPG-1 glioma viability, CellTiter-Glo ATP luminescence
# [7] = SU-DIPG-XXV glioma cell viability, MIPE5.0 library, qHTS (AID 1347068; cut-off not given, nearly all actives have IC50 up to about 30 µM;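 on IC50: cells exposed to compound for 48 hours before viability readout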)
# [8] = sensitizers of A549 cells to miR-34 induction, primary screen, imaging, A549 dox-inducible miR-34, nuclei and caspase counts (AID 1347080;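 active means compounds whose cell count with miR-34 switched on is under 0.7 times the count with it off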); conditions: A549 miR-34 inducible, Hoechst nuclei count, 48 h
# [9] = modifiers of HSF1 nuclear foci, imaging, Selleck Cancer Library (AID 1347162; in the data active means plate-normalised HSF1 focus index below about 0.46); conditions: human cells, at 10 µM; SSMD: measured here: HSF1 foci SSMD mean; cell count: measured here: cell number; plate-normalised HSF1 focus index: stronger effect = lower value
# [10] = survival rescue of mitochondrial mutant cells in low glucose, primary screen, MELAS cybrids, Rieske KO mouse fibroblasts, CellTiter-Glo (AID 1508586;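 active means mean z-score across replicates of 1.96 or higher in either the MELAS or the Rieske mutant cell line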;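 further: z relative to plate mean and SD of compound and empty wells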)
# [11] = ovarian cancer cell viability with rucaparib, profiling panel, oncology-focused library, rucaparib conditional (AID 1508598); conditions: patient-derived ovarian cancer cells, CellTiter-Glo viability, 144 h, stronger effect = lower value
# [12] = LFS_MB_P medulloblastoma growth inhibition, cell-based, chromothripsis tumors, cisplatin or BGB combos (AID 1671449; in the data active means inhibition above about 80%;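 further: cells exposed for 96 hours; 0% = vehicle DMSO and 100% = killing by high DMSO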); conditions: LFS_MB_P medulloblastoma cells
# [13] = HDN33 neuroblastoma growth inhibition, cell-based, chromothripsis tumors, cisplatin or BGB combos (AID 1671450; in the data active means inhibition above about 80%;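 further: cells exposed to compound for four days; 0% = vehicle DMSO and 100% = cell killing by high DMSO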); conditions: HDN33 neuroblastoma cells, stronger effect = higher value
# [14] = ICB984 medulloblastoma cell growth inhibition, synergistic combos for chromothripsis tumors, cisplatin or BGB combos (AID 1671451; call rule not given here;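 further: cells exposed for 96 hours before readout; 0% = vehicle DMSO and 100% = killing by high DMSO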); conditions: ICB984 medulloblastoma cells, drug combinations, stronger effect = higher value
# [15] = HTB85 osteosarcoma cell growth inhibition, synergistic combos for chromothripsis tumors, BGB or cisplatin IC20 combos (AID 1671453; in the data active means inhibition above about 80%;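 further: cells exposed for 96 hours before readout; 0% = vehicle DMSO and 100% = high DMSO killing control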); conditions: HTB85 osteosarcoma cells, drug combinations, stronger effect = higher value
# [16] = MDA-MB-436 breast carcinoma cell growth inhibition, synergistic combos for chromothripsis tumors, BGB or cisplatin combos (AID 1671458; call rule not given here;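 further: cells exposed for 96 hours; 0% = vehicle DMSO and 100% = killing by high DMSO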); conditions: MDA-MB-436 breast carcinoma growth inhibition, drug combinations, stronger effect = higher value
# [17] = growth inhibition of BT084 medulloblastoma cells, cell-based, ICGC_MB145, cisplatin and BGB IC40 combos (AID 1671461; in the data active means inhibition above about 80%;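 further: cells exposed to drugs for 96 hours; 0% = vehicle DMSO and 100% = high DMSO full killing control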); conditions: drug combinations, stronger effect = higher value
# [18] = growth inhibition of RCMB18 medulloblastoma cells, cell-based, cisplatin and BGB IC40 combos (AID 1671462; in the data active means inhibition above about 80%;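 further: cells exposed to compound for four days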); conditions: stronger effect = higher value
# [19] = growth inhibition of CRL1545 osteosarcoma cells, cell-based, cisplatin and BGB IC20 combos (AID 1671464; in the data active means inhibition above about 80%;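 further: cells exposed to compound for 96 hours before readout; 0% = vehicle DMSO and 100% = high DMSO killing control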); conditions: stronger effect = higher value
# [20] = stronger effect = lower value, cell number ratio, induced over uninduced
# [21] = measured here: relative caspase fold change +Dox/-Dox
# [22] = measured here: total cells with miR-34 induction, stronger effect = lower value
# [23] = measured here: total cells without miR-34 induction
# [24] = MELAS cybrid survival, CellTiter-Glo 48 h, stronger effect = higher value
# [25] = Rieske KO mouse fibroblast survival, CellTiter-Glo 72 h
# [26] = measured here: with BGB IC20 combination, at 0.5 µM
# [27] = measured here: with cisplatin IC20 combination, at 0.5 µM
smiles,measurement,setting,value
Nc1ccccc1NC(=O)c1ccc(CNc2nccc(-c3cccnc3)n2)cc1,AC50,[1],2630 nM (active)
same,AC50,[2],1480 nM (active)
same,AC50,[3],1480 nM (active)
same,AC50,[4],590 nM (active)
same,AC50,[5],1180 nM (active)
same,AC50,[6],1180 nM (active)
same,IC50,[7],2630 nM (active)
same,fold change,[8]; [20],1.16 (inactive)
same,fold change,[8]; [21],0.733
same,cell count,[8]; [22],1740
same,cell count,[8]; [23],1500
same,SSMD,[9],2.12
same,cell count,[9],7260
same,plate-normalised HSF1 focus index,[9],1.13 (inactive)
same,z-score,[10]; [24],-0.546 (inactive)
same,z-score,[10]; [25],-2.11
same,viability,"[11]; at 0.000305 µM, OCI-C5x cells, with rucaparib 10 µM, 100% = cells with rucaparib alone",107% (inactive)
same,viability,"[11]; at 0.000305 µM, OCI-C5x cells, without rucaparib",111% (inactive)
same,viability,"[11]; at 0.000305 µM, OCI-P5x cells, with rucaparib 20 µM, 100% = cells with rucaparib alone",122% (inactive)
same,viability,"[11]; at 0.000305 µM, OCI-P5x cells, without rucaparib",119% (inactive)
same,viability,"[11]; at 0.00122 µM, OCI-C5x cells, with rucaparib 10 µM, 100% = cells with rucaparib alone",112% (inactive)
same,viability,"[11]; at 0.00122 µM, OCI-C5x cells, without rucaparib",110% (inactive)
same,viability,"[11]; at 0.00122 µM, OCI-P5x cells, with rucaparib 20 µM, 100% = cells with rucaparib alone",110% (inactive)
same,viability,"[11]; at 0.00122 µM, OCI-P5x cells, without rucaparib",116% (inactive)
same,viability,"[11]; at 0.00488 µM, OCI-C5x cells, with rucaparib 10 µM, 100% = cells with rucaparib alone",118% (inactive)
same,viability,"[11]; at 0.00488 µM, OCI-C5x cells, without rucaparib",115% (inactive)
same,viability,"[11]; at 0.00488 µM, OCI-P5x cells, with rucaparib 20 µM, 100% = cells with rucaparib alone",107% (inactive)
same,viability,"[11]; at 0.00488 µM, OCI-P5x cells, without rucaparib",108% (inactive)
same,viability,"[11]; at 0.0195 µM, OCI-C5x cells, with rucaparib 10 µM, 100% = cells with rucaparib alone",119% (inactive)
same,viability,"[11]; at 0.0195 µM, OCI-C5x cells, without rucaparib",117% (inactive)
same,viability,"[11]; at 0.0195 µM, OCI-P5x cells, with rucaparib 20 µM, 100% = cells with rucaparib alone",101% (inactive)
same,viability,"[11]; at 0.0195 µM, OCI-P5x cells, without rucaparib",96.7% (active)
same,viability,"[11]; at 0.0781 µM, OCI-C5x cells, with rucaparib 10 µM, 100% = cells with rucaparib alone",110% (inactive)
same,viability,"[11]; at 0.0781 µM, OCI-C5x cells, without rucaparib",101% (inactive)
same,viability,"[11]; at 0.0781 µM, OCI-P5x cells, with rucaparib 20 µM, 100% = cells with rucaparib alone",103% (inactive)
same,viability,"[11]; at 0.0781 µM, OCI-P5x cells, without rucaparib",94.4% (active)
same,viability,"[11]; at 0.313 µM, OCI-C5x cells, with rucaparib 10 µM, 100% = cells with rucaparib alone",67.3% (active)
same,viability,"[11]; at 0.313 µM, OCI-C5x cells, without rucaparib",71.1% (active)
same,viability,"[11]; at 0.313 µM, OCI-P5x cells, with rucaparib 20 µM, 100% = cells with rucaparib alone",72% (active)
same,viability,"[11]; at 0.313 µM, OCI-P5x cells, without rucaparib",77.1% (active)
same,viability,"[11]; at 1.25 µM, OCI-C5x cells, with rucaparib 10 µM, 100% = cells with rucaparib alone",6.09% (active)
same,viability,"[11]; at 1.25 µM, OCI-C5x cells, without rucaparib",5.69% (active)
same,viability,"[11]; at 1.25 µM, OCI-P5x cells, with rucaparib 20 µM, 100% = cells with rucaparib alone",15.2% (active)
same,viability,"[11]; at 1.25 µM, OCI-P5x cells, without rucaparib",19.7% (active)
same,viability,"[11]; at 5 µM, OCI-C5x cells, with rucaparib 10 µM, 100% = cells with rucaparib alone",5.71% (active)
same,viability,"[11]; at 5 µM, OCI-C5x cells, without rucaparib",5.7% (active)
same,viability,"[11]; at 5 µM, OCI-P5x cells, with rucaparib 20 µM, 100% = cells with rucaparib alone",9.81% (active)
same,viability,"[11]; at 5 µM, OCI-P5x cells, without rucaparib",8.93% (active)
same,inhibition,"[12]; at 0.5 µM, stronger effect = higher value",2.35% (inactive)
same,inhibition,"[12]; measured here: combination with BGB IC20, at 0.005 µM",-20.9%
same,inhibition,"[12]; measured here: combination with BGB IC40, at 0.005 µM",-59.1%
same,inhibition,"[12]; measured here: combination with BGB IC40, at 0.05 µM",-23.9%
same,inhibition,"[12]; measured here: combination with cisplatin, at 0.5 µM, stronger effect = higher value",45.4%
same,inhibition,"[12]; measured here: combination with cisplatin, at 5 µM, stronger effect = higher value",109%
same,inhibition,"[13]; BGB combo, at 5 µM",98.8%
same,inhibition,[13]; at 0.5 µM,51.5% (inactive)
same,inhibition,"[13]; cisplatin combo, at 5 µM",100%
same,inhibition,[13]; [26],59.9%
same,inhibition,[13]; [27],50.6%
same,inhibition,"[13]; single agent, at 5 µM",99.4%
same,inhibition,"[14]; BGB IC20 combo, at 0.005 µM",8.79%
same,inhibition,"[14]; BGB IC40 combo, at 0.005 µM",19.9%
same,inhibition,"[14]; BGB IC40 combo, at 0.05 µM",92.5%
same,inhibition,[14]; at 0.5 µM,-29.5% (inactive)
same,inhibition,"[14]; cisplatin combo, at 0.05 µM",92.7%
same,inhibition,"[14]; cisplatin combo, at 0.5 µM",-33.3%
same,inhibition,"[14]; cisplatin combo, at 5 µM",-7.7%
same,inhibition,"[14]; measured here: 5 uM single agent, at 5 µM",-12.8%
same,inhibition,[15]; at 0.5 µM,18.4% (inactive)
same,inhibition,"[15]; measured here: with BGB IC20, at 0.5 µM",20.6%
same,inhibition,"[15]; measured here: with BGB IC20, at 5 µM",98.9%
same,inhibition,"[15]; measured here: with cisplatin IC20, at 0.5 µM",17.4%
same,inhibition,"[15]; measured here: with cisplatin IC20, at 5 µM",99.2%
same,inhibition,"[15]; single agent, at 5 µM",99.2%
same,inhibition,[16]; at 0.5 µM,23.7% (inactive)
same,inhibition,"[16]; measured here: BGB combination, at 0.5 µM",20.7%
same,inhibition,"[16]; measured here: BGB combination, at 5 µM",64.6%
same,inhibition,"[16]; measured here: cisplatin combination, at 0.5 µM",9.8%
same,inhibition,"[16]; measured here: cisplatin combination, at 5 µM",64%
same,inhibition,[17]; at 0.5 µM,50.1% (inactive)
same,inhibition,"[17]; cisplatin combination, at 0.5 µM",50.8%
same,inhibition,"[17]; cisplatin combination, at 5 µM",83.4%
same,inhibition,"[17]; measured here: BGB IC40 combination 0.05 uM, at 0.05 µM",-5.63%
same,inhibition,"[17]; single agent, at 5 µM",99.8%
same,inhibition,[18]; at 0.5 µM,56.4% (inactive)
same,inhibition,"[18]; cisplatin combo, at 5 µM",95.3%
same,inhibition,"[18]; measured here: BGB IC40 combination, at 0.05 µM",-6.4%
same,inhibition,"[18]; measured here: combination with cisplatin, at 0.5 µM",76.3%
same,inhibition,"[18]; single agent, at 5 µM",94.7%
same,inhibition,[19]; at 0.5 µM,66.9% (inactive)
same,inhibition,[19]; [26],49.6%
same,inhibition,[19]; [27],75.1%
same,inhibition,"[19]; single agent, at 0.05 µM",31.7%
same,inhibition,"[19]; single agent, at 5 µM",90.8%
CN(C(Cc1ccc(OS(=O)(=O)c2cccc3cnccc23)cc1)C(=O)N1CCN(c2ccccc2)CC1)S(=O)(=O)c1cccc2cnccc12 (stereo unspecified),outcome,[1],inactive
same,outcome,[2],inactive
same,outcome,[3],inactive
same,outcome,[5],inactive
same,outcome,[6],inactive
same,outcome,[7],inactive
same,fold change,[8]; [20],0.886 (inactive) and 0.945 (inactive)
same,fold change,[8]; [21],1.12 and 0.338
same,cell count,[8]; [22],4410 and 6540
same,cell count,[8]; [23],4980 and 6920
same,z-score,[10]; [24],-0.441 (inactive)
same,z-score,[10]; [25],-1.42

# — PubChem BioAssay
